# From ChEMBL document CHEMBL4808148, “HDAC6 screening dataset using tau-based substrate in an enzymatic assay yields selective inhibitors and activators” (2021)
# Where “and” joins values, the source holds several entries; their conditions need not be identical. Identical values can stand only once. The whole screen tested about 5,600 compounds, of which about 150 (2.7%) showed an effect of 50% or more. Only a selection was taken, and strong results are over-represented in it overall. Starred links: 1 amine or outer side, 2 acyl side, 3 side chain; linkers in the order of their positions; H or OH if unused. Positions of bridges follow the written chain, without caps; N, C: chain ends. Non-standard residues stand in square brackets, D forms with d. Residues, ends and D or L forms follow the SMILES beside them. ξ: configuration not given here. *: point of attachment. hTyr(3S-OH,4S-OH,3'-OSO3H) = N[C@H](C(=O)O)[C@H](O)[C@@H](O)c1ccc(O)c(OS(=O)(=O)O)c1; Orn(4R-OH,5R-OH) = O=C([C@H](C[C@@H](O)[C@@H](O)N[*:3])N[*:1])[*:2]; Pro(3S-OH,4S-Me) = C[C@H]1CN[C@H](C(=O)O)[C@H]1O; X1 = CCCCCOc1ccc(-c2cc(-c3ccc(C(=O)*)cc3)no2)cc1; Gln(3R-OH) = NC(=O)C[C@@H](O)[C@H](N)C(=O)O; Hyp = O=C(O)[C@@H]1C[C@@H](O)CN1; ξThr(3R) = C[C@@H](O)C(N)C(=O)O
# Tests used:
# [1] = target: T1, Protein deacetylase HDAC6 (Homo sapiens) (UniProt Q9UBN7); settings: at 10 µM
# T1 sequence (whole entry): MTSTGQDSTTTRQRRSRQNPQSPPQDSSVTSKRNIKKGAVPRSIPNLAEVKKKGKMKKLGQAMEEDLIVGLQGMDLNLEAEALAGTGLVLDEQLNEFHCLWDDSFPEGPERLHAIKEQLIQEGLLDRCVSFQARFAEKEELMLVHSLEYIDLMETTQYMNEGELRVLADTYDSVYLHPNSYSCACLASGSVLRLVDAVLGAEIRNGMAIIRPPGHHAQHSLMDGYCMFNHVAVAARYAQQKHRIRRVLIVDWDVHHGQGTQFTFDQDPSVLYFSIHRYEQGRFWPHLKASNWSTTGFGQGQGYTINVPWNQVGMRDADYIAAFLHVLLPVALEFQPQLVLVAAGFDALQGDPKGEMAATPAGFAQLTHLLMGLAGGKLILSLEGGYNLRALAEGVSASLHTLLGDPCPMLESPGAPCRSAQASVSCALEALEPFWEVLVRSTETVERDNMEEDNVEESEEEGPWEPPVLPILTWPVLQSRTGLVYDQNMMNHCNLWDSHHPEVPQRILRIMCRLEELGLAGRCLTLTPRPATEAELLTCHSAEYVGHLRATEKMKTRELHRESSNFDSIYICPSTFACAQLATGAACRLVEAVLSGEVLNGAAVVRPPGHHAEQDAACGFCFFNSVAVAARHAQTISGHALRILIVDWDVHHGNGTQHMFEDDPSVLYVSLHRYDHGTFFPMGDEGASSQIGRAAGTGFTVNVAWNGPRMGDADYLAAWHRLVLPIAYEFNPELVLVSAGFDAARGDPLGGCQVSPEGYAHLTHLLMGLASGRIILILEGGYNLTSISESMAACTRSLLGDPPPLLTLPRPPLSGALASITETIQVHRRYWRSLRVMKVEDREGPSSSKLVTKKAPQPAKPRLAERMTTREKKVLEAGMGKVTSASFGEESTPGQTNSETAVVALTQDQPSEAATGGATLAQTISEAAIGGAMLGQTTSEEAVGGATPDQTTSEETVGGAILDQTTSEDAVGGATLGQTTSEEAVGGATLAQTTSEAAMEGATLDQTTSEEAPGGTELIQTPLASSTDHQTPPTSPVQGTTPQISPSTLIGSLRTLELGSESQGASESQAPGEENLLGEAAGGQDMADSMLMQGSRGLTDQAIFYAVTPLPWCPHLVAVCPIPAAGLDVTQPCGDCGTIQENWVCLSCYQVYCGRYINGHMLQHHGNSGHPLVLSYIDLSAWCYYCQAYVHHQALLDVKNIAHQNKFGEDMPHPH
# [2] = target: Protein deacetylase HDAC6 (Homo sapiens) (UniProt Q9UBN7); settings: at 10 µM; remark: listed apart in the source
Compound,inhibition [1],inhibition [2]
O=C(Nc1cnc(Cl)nc1)c1ccc(F)c(F)c1,-4.2%,
O=[Si]=O.O=[Si]=O.O=[Si]=O.O=[Si]=O.[O]=[Mg].[O]=[Mg].[O]=[Mg],97.2%,
C=C1/C(=C\C=C2/CCC[C@]3(C)[C@@H]([C@H](C)CCCC(O)(C(F)(F)F)C(F)(F)F)CC[C@@H]23)C[C@@H](O)C[C@@H]1O,4.32%,
N=C(N)NC(=O)c1nc(Cl)c(N)nc1N,-8.95%,
COCCN1CCC(C(=O)NO)(S(=O)(=O)c2ccc(Oc3ccc(OC(F)(F)F)cc3)cc2)CC1,1.97%,
"gallium-triquinolin-8-olate, CHEMBL4303465",,8.35%
COc1ccccc1OC(=O)c1ccccc1OC(C)=O,-4.29%,
C=CC(C)(O)CC[C@@H]1[C@@]2(C)CCCC(C)(C)C2CC[C@@]1(C)O (some centres undefined),-4.8%,
CC(C)Oc1ccc(-c2nn([C@@H](C)c3oc4ccc(F)cc4c(=O)c3-c3cccc(F)c3)c3ncnc(N)c23)cc1F,2.17%,
CC/C(=C(/CC)c1ccc(OP(=O)(O)O)cc1)c1ccc(OP(=O)(O)O)cc1,-0.19%,
CCCCCCCCC(=O)N[C@H](CN1CCCC1)[C@H](O)c1ccc2c(c1)OCCO2,6.86%,
O=C(CCCS)NC1CCN(C(=O)COc2ccc(Cl)cc2Cl)CC1,7.84%,
C=CC(=O)N1CCC[C@@H](n2nc(-c3ccc(Oc4ccccc4)cc3)c3c(N)ncnc32)C1,51%,
CNC(=O)N(C)N=O,-4.29%,
O=C(O)c1ccccc1S,-3.38%,
Cc1cc(/C=c2/sc3nc4ccccc4n3c2=O)c(C)n1-c1ccccc1,-1.28%,
Cc1[nH]c(/C=C2\C(=O)Nc3cc(-c4ccccc4)ccc32)c(C)c1CCC(=O)O,96.4%,
CC(C)Oc1ccc(-c2cnc3c(-c4ccnc5ccccc45)cnn3c2)cc1,-1.97%,
"PHENYLMERCURIC ACETATE, CHEMBL1333953",,62%
"GADOTERIDOL, CHEMBL1200593",,-0.37%
CCc1nc2c(C)nc(C)cc2n1-c1ccc(CCNC(=O)NS(=O)(=O)c2ccc(C)cc2)cc1,-2.18%,
CC(=O)SCCC(=O)N1C(C)CCCC1C(=O)O (centres undefined),7.82%,

Compound,inhibition [1],inhibition [2]
"Miriplatin, CHEMBL4303713",,-1.16%
CN1CCN(c2ccc3[nH]c(-c4ccc5[nH]c(-c6ccc(O)cc6)nc5c4)nc3c2)CC1,5.09%,
O=C(NNc1ccccc1)c1ccncc1,-5.35%,
O=C(O)c1ccccc1O,3.65%,
c1cc(-c2cnn3cc(-c4ccc(OCCN5CCCCC5)cc4)cnc23)ccn1,60.7%,
CCC[S+]([O-])c1ccc2[nH]c(NC(=O)OC)nc2c1 (centres undefined),68.9%,
O=c1cc(-c2ccc(O)c(O)c2)oc2cc(O)cc(O)c12,51.1%,
CC(=O)OCC1=C(C(=O)O)N2C(=O)[C@@H](NC(=O)CS/C(=N/C(C)C)NC(C)C)[C@H]2SC1,-0.21%,
O=[N+]([O-])c1cn2c(n1)OC[C@@H](OCc1ccc(-c3ccc(OC(F)(F)F)cc3)nc1)C2,4.86%,
CC(=O)OC[C@H](N)C(=O)O,3.65%,
CC(C)(C)c1ccc(-c2nc3ccccc3[nH]2)cc1,94%,
CCOc1c(N2CCOCC2)cnn(C)c1=O,2.39%,
CNC(=O)c1ccccc1Nc1nc(Nc2ccc3c(c2OC)CCC[C@H](N2CCN(CCO)CC2)C3)ncc1Cl,83%,
COc1cccc(OC)c1-c1ccc(C[C@H](NC(=O)c2c(Cl)cccc2Cl)C(=O)O)cc1,-2.4%,
Cc1cc(O)cc2c1O[C@@](C)(CCC[C@@H](C)CCC[C@@H](C)CCCC(C)C)CC2,-3.19%,
CSc1nc2ccc3nc(NC(=O)C(c4ccccc4)c4ccccc4)sc3c2s1,-1.3%,
"CCCCCOc1ccc(-c2cc(-c3ccc(C(=O)N[C@H]4C[C@@H](O)[C@@H](O)NC(=O)[C@@H]5[C@@H](O)[C@@H](C)CN5C(=O)[C@H]([C@H](O)CC(N)=O)NC(=O)[C@H]([C@H](O)[C@@H](O)c5ccc(O)c(OS(=O)(=O)O)c5)NC(=O)[C@@H]5C[C@@H](O)CN5C(=O)C([C@@H](C)O)NC4=O)cc3)no2)cc1 (stereo partly drawn) (X1-[Orn(4R-OH,5R-OH)][ξThr(3R)][Hyp][hTyr(3S-OH,4S-OH,3'-OSO3H)][Gln(3R-OH)][Pro(3S-OH,4S-Me)]; lactam 1-C)",4.51%,
O=C(/C=C/c1ccc2ccc(C(F)(F)F)cc2n1)c1ccncc1,-2.03%,
O=C(NCc1cccc(O)c1)Nc1nc(-c2ccncc2)cs1,-5.89% and -0.86%,
COc1cc(O)c(C(=O)c2ccccc2)cc1S(=O)(=O)O,2.56%,
CCS(=O)(=O)N(C)[C@H]1c2cc(C#N)ccc2OC(C)(C)[C@@H]1O,-5.99%,
CC(C)(CCCCCC(O)CCCCCC(C)(C)C(=O)O)C(=O)O,1.13%,
